Data on 14 molecules can be found in PubChem BioAssay (NCATS).

Results filed as inconclusive are left out. Activity calls are given as the source filed them. Calls come from the whole dose curve; as a rule, active = well fitted curve in the direction sought with a large enough effect; inconclusive = small, poorly fitted or top-dose-only effect, or another doubt; inactive = no such curve, though single readings can be large; an effect the other way counts as inactive or inconclusive.

Experiment [1] is described as follows: Quantitative High-Throughput drug screen in 47 multiple myeloma cell lines against the NCATS MIPE library collection: KMS28PE_JCRB cell viability assay (AID 1918983). Note: nearly all actives have a fitted effect of over 35% in size. Note: potency is the fitted concentration of half-maximal effect. The gist of the method: (§1)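 500 cells/well; MIPE 4.0 drugs pin-transferred; 48 h, 37C, 5% CO2. CellTiter-Glo, 5 min RT, luminescence. Controls: DMSO 100%, media 0%.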
A short description of experiment [2]: Quantitative High-Throughput drug screen in 47 multiple myeloma cell lines against the NCATS MIPE library collection: OCIMY5_PLB cell viability assay (AID 1918988). Note: nearly all actives have a fitted effect of over 65% in size. Note: potency is the fitted concentration of half-maximal effect. The gist of the method: as §1
The nature of experiment [3]: Quantitative High-Throughput drug screen in 47 multiple myeloma cell lines against the NCATS MIPE library collection: OPM1_PLB cell viability assay (AID 1918989). Note: nearly all actives have a fitted effect of over 40% in size. Note: potency is the fitted concentration of half-maximal effect. The gist of the method:
as §1

A short description of experiment [4]: Quantitative High-Throughput drug screen in 47 multiple myeloma cell lines against the NCATS MIPE library collection: SKMM1_PLB cell viability assay (AID 1919863). Note: potency is the fitted concentration of half-maximal effect; nearly all actives have a fitted effect of over 35% in size. To be noted: SKMM1 myeloma viability, CellTiter-Glo ATP, 48 h; viability: stronger effect = lower value. The gist of the method: as §1
Experiment [5] can be described thus: Quantitative High-Throughput drug screen in 47 multiple myeloma cell lines against the NCATS MIPE library collection: U266_ATCC cell viability assay (AID 1919864). Note: nearly all actives have a fitted effect of over 35% in size. Note: potency is the fitted concentration of half-maximal effect. The gist of the method:
as §1

Experiment [6] can be described thus: Quantitative High-Throughput drug screen in 47 multiple myeloma cell lines against the NCATS MIPE library collection: XG6_PLB cell viability assay (AID 1919865). Note: nearly all actives have a fitted effect of over 40% in size. Note: potency is the fitted concentration of half-maximal effect. The procedure, abridged: as §1
Experiment [7] can be described thus: Quantitative High-Throughput drug screen in 47 multiple myeloma cell lines against the NCATS MIPE library collection: VP6_DJ cell viability assay (AID 1919867). Note: nearly all actives have a fitted effect of over 40% in size. Note: potency is the fitted concentration of half-maximal effect. The procedure, abridged:
as §1

Experiment [8] in a line: Quantitative High-Throughput drug screen in 47 multiple myeloma cell lines against the NCATS MIPE library collection: PCM6_Riken cell viability assay (AID 1919870). Note: nearly all actives have a fitted effect of over 30% in size. Note: potency is the fitted concentration of half-maximal effect. The procedure, abridged:
as §1

Experiment [9] is described as follows: Quantitative High-Throughput drug screen in 47 multiple myeloma cell lines against the NCATS MIPE library collection: KMS28BM_JCRB cell viability assay (AID 1919874). Note: nearly all actives have a fitted effect of over 35% in size. Note: potency is the fitted concentration of half-maximal effect. The gist of the method:
as §1

Experiment [10] can be described thus: Quantitative High-Throughput drug screen in 47 multiple myeloma cell lines against the NCATS MIPE library collection: KMS34_JCRB cell viability assay (AID 1918985). Note: nearly all actives have a fitted effect of over 40% in size. The gist of the method: as §1
The nature of experiment [11]: Quantitative High-Throughput drug screen in 47 multiple myeloma cell lines against the NCATS MIPE library collection: RPMI8226_ATCC cell viability assay (AID 1919871). Note: nearly all actives have a fitted effect of over 30% in size. Note: potency is the fitted concentration of half-maximal effect. The procedure, abridged:
as §1

Experiment [12] is described as follows: Quantitative High-Throughput drug screen in 47 multiple myeloma cell lines against the NCATS MIPE library collection: OPM2_DSMZ cell viability assay (AID 1919872). Note: nearly all actives have a fitted effect of over 30% in size. Note: potency is the fitted concentration of half-maximal effect. The procedure, abridged: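 Relative luminescence from CellTiter-Glo served as the viability signal, referenced to DMSO-treated (100%) and cell-free medium (0%) controls. Treatment lasted 48 hours at 37C with 500 cells per well.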

In experiment [13] the target is Cytochrome P450 3A4 (Homo sapiens) (UniProt P08684). Briefly: qHTS for inhibitors of CYP3A4 against the NCATS DSHEA and TCM libraries (AID 1919971).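 Note: inhibition lowers luminescence from luciferin made by CYP3A4.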 The procedure, abridged: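 Isoform-specific enzyme and substrate levels; enzyme-free wells as background. Reaction: 1x NADPH regenerating system, 30-45 min, room temperature, shielded from light; luminescent detection reagent added, 30 min.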
Cytochrome P450 3A4 (Homo sapiens), sequence (P08684 whole entry, looked up, canonical isoform): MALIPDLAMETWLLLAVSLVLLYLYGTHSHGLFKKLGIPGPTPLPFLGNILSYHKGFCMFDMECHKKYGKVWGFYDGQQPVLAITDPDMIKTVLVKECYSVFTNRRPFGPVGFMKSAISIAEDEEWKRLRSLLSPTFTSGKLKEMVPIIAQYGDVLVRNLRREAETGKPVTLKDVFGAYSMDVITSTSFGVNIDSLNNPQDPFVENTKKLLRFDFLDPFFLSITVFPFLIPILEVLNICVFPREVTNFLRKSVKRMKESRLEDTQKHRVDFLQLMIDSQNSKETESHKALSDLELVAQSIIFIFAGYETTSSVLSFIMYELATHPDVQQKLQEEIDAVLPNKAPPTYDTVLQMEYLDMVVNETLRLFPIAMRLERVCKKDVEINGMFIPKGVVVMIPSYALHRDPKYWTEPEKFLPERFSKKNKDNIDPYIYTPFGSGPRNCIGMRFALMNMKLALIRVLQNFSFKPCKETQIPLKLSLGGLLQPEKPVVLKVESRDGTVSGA
For orientation: In qHTS, concentration-response curves come from the screen itself.

Experiment [14] is described as follows: Quantitative High-Throughput drug screen in 47 multiple myeloma cell lines against the NCATS MIPE library collection: OCIMY7_PLB cell viability assay (AID 1918987). Note: nearly all actives have a fitted effect of over 65% in size. Note: potency is the fitted concentration of half-maximal effect. The procedure, abridged: as §1
Experiment [15] can be described thus: Quantitative High-Throughput drug screen in 47 multiple myeloma cell lines against the NCATS MIPE library collection: XG1_PLB cell viability assay (AID 1919866). Note: nearly all actives have a fitted effect of over 35% in size. Note: potency is the fitted concentration of half-maximal effect. The gist of the method:
as §1

Experiment [16] can be described thus: Quantitative High-Throughput drug screen in 47 multiple myeloma cell lines against the NCATS MIPE library collection: PE2_PLB cell viability assay (AID 1919869). Note: nearly all actives have a fitted effect of over 35% in size. Note: potency is the fitted concentration of half-maximal effect. The procedure, abridged: as §1
A short description of experiment [17]: Quantitative High-Throughput drug screen in 47 multiple myeloma cell lines against the NCATS MIPE library collection: KMS11_JCRBsus cell viability assay (AID 1919873). Note: nearly all actives have a fitted effect of over 50% in size. Note: potency is the fitted concentration of half-maximal effect. The gist of the method: as §1
Experiment [18] can be described thus: Quantitative High-Throughput drug screen in 47 multiple myeloma cell lines against the NCATS MIPE library collection: L363_DSMZ cell viability assay (AID 1918984). Note: nearly all actives have a fitted effect of over 40% in size. Note: potency is the fitted concentration of half-maximal effect. The gist of the method:
as §1

A short description of experiment [19]: Quantitative High-Throughput drug screen in 47 multiple myeloma cell lines against the NCATS MIPE library collection: UTMC2_PLB cell viability assay (AID 1919868). Note: nearly all actives have a fitted effect of over 55% in size. Note: potency is the fitted concentration of half-maximal effect. The gist of the method: as §1

As to `CNNCc1ccc(C(=O)NC(C)C)cc1`, the values for the Potency in experiment [1], in experiment [2] and in experiment [4] were 13.2 µM (active), 16.6 µM (active) and 9.35 µM (active), respectively. In addition, the Potency entry in experiment [3], in [5], in experiment [6], in experiment [7], in experiment [8] and in experiment [9] was “inactive” in each case.
Take `O=C(O)c1cccnc1`: the Potency entry in experiment [1], in experiment [10], in experiment [3], in experiment [5], in experiment [11] and in experiment [12] was “inactive” throughout. The Potency in experiment [7] was 16.6 µM (active). The molecule was classed as inactive in experiment [13].
Take `CC(C)OC(=O)C(C(=O)OC(C)C)=C1SC=CS1`: the Potency result in experiment [1], in experiment [14], in experiment [6], in experiment [15], in experiment [7] and in experiment [16] was “inactive” in each case. The Potency entry in experiment [8], in experiment [12], in [17] and in [9] was “inactive” throughout.
Take `O[C@@H](CNC[C@H](O)[C@H]1CCc2cc(F)ccc2O1)[C@@H]1CCc2cc(F)ccc2O1`: the Potency in experiment [18] was 16.6 µM (active); in experiment [2], 20.9 µM (active); in [3] it was 26.4 µM (active); in experiment [5] it was 26.4 µM (active); in experiment [6], 13.2 µM (active); in experiment [7], 14.8 µM (active). Besides, the Potency in [16] was 26.4 µM (active); in experiment [8], 16.6 µM (active); in experiment [11], 20.9 µM (active); in experiment [12] it was 18.7 µM (active); in experiment [17], 7.43 µM (active); in [9], 18.7 µM (active).
As for `CC[C@H](C)C(=O)O[C@H]1C[C@@H](C)C=C2C=C[C@H](C)[C@H](CC[C@@H]3C[C@@H](O)CC(=O)O3)[C@H]21`, the Potency in experiment [14] is 4.69 µM (active); in experiment [2] it was 16.6 µM (active); in experiment [3] it was 11.8 µM (active); in experiment [17] it was 20.9 µM (active). Besides, the Potency entry in [8] was “inactive”.
Consider `C#CCN[C@@H]1CCc2ccccc21`, for which the Potency entry in experiment [18], in experiment [10], in experiment [3], in [5], in experiment [17] and in experiment [9] was “inactive” each time. Further, the Potency in experiment [11] was 9.35 µM (active).
As for `COc1cc([C@@H]2c3cc4c(cc3[C@H](O)[C@H]3COC(=O)[C@H]23)OCO4)cc(OC)c1OC`, the Potency result in experiment [18], in experiment [10], in [14], in experiment [3], in [5] and in experiment [6] was “inactive” in each case. In addition, the Potency result in experiment [19], in [8], in experiment [12] and in experiment [17] was “inactive” throughout.
Turning to `Nc1nc(N)c2nc(CNc3ccc(C(=O)NC(CCC(=O)O)C(=O)O)cc3)cnc2n1` (stereo not given), the Potency result in experiment [1] is “inactive”. The values for the Potency in [5], in [17] and in experiment [9] were 0.148 µM (active), 0.0526 µM (active) and 0.0296 µM (active), respectively.
For the molecule `CCn1cc(C(=O)O)c(=O)c2cc(F)c(N3CCNCC3)nc21`, the Potency entry in experiment [2], in experiment [3], in experiment [6], in experiment [15], in experiment [8] and in experiment [11] was “inactive” throughout.
For the molecule `C[C@@H]1C[C@H]2[C@@H]3CCC4=CC(=O)C=C[C@]4(C)[C@@]3(Cl)[C@@H](O)C[C@]2(C)[C@@]1(OC(=O)c1ccco1)C(=O)CCl`, the Potency was 9.35 µM (active) in experiment [14]; 16.6 µM (active) in experiment [2]; 10.5 µM (active) in [3]; 9.35 µM (active) in experiment [5]; 1.66 µM (active) in experiment [6]; 3.72 µM (active) in experiment [15]. The Potency in experiment [7] was 2.96 µM (active); in experiment [19], 10.5 µM (active); in experiment [8], 2.96 µM (active).
For `Cc1oc(=O)oc1CN1CCN(c2cc3c(cc2F)c(=O)c(C(=O)O)c2n3C(C)S2)CC1` (stereo not given), the Potency entry in experiment [14], in experiment [3], in [5], in experiment [7], in [8] and in [11] was “inactive” in each case. Further, the Potency entry in experiment [17] was “inactive”. Further, the Potency in experiment [16] is 13.2 µM (active).
For the molecule `O=S(=O)(c1cccc2cnccc12)N1CCCNCC1`, the Potency was 18.7 µM (active) in experiment [1], 20.9 µM (active) in experiment [6], 18.7 µM (active) in [7] and 16.6 µM (active) in [8]. Also, the Potency entry in experiment [5], in [11] and in experiment [17] was “inactive” each time.
Take `CS(=O)(=O)c1ccc([C@@H](O)[C@@H](CO)NC(=O)C(Cl)Cl)cc1`: the Potency entry in experiment [1], in [5] and in [12] was “inactive” in each case. Further, the Potency is 18.7 µM (active) in experiment [6]; 18.7 µM (active) in experiment [15]; 16.6 µM (active) in experiment [7]; 16.6 µM (active) in experiment [8]; 2.35 µM (active) in [11]; 11.8 µM (active) in experiment [17].
As to `NCCCC(O)(P(=O)(O)O)P(=O)(O)O`, the Potency entry in [1], in [3], in experiment [15], in [16] and in experiment [11] was “inactive” in each case. The Potency in experiment [8] was 9.35 µM (active).
